Screens (PubChem BioAssay)
MLL AF4-AF9 inh: MLL-AF4/AF9 protein interaction inhibition | inhibition, % at 10 µM | P42568 | actives 0.47% (n = 350,000) | AlphaScreen, biotin-AF4 peptide binding to FLAG-AF9 | AID 651704;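 active means every replicate reaching a set inhibition limit, whatever the replicate mean, cut at about 25% in these data; inconclusive means mean inhibition reaches that limit but some replicates miss it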;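 further: 0% = plate neutral control median and 100% = total signal loss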
Target sequence (P42568 whole entry, looked up): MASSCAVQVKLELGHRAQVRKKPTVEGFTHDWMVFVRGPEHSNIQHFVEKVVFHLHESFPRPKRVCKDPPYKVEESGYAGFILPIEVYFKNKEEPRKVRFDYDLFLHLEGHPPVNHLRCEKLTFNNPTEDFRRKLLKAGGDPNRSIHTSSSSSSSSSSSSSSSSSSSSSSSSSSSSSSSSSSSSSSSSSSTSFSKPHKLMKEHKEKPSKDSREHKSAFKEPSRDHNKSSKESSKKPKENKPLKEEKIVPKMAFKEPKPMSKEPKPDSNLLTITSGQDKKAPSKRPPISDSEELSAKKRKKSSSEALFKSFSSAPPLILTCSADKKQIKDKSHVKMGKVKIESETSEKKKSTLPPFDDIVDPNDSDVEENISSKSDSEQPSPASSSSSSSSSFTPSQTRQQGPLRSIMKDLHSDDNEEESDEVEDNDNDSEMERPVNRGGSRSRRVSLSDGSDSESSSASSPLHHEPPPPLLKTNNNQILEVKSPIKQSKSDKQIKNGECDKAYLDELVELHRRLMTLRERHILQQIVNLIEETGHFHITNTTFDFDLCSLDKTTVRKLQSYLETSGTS
FGF22 binding: binders of recombinant human FGF22 by thermal shift | Q9HCT0 | SYPRO orange fluorescence; percent of sucrose octasulfate shift, DMSO zero | activity (Tm shift, normalised), % at 9.99 µM | actives 1.5% (n = 340,000);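 active means mean Tm shift, scaled 0 neutral to 100 positive control, at about 1.3% or above, every replicate too, limit read from the data; inconclusive means no clear call, values can overlap the other calls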
MITF TRPM1 HTS: increases MITF-driven TRPM1 promoter luciferase signal; AID 588334; SK-MEL-5 TRPM1-promoter luciferase, 24 h; % of positive control, neutral wells = 0; activation, % at 12.5 µM; actives 0.75% (n = 300,000);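 active means mean activation of at least 80% with every replicate also reaching 80%; inconclusive means mean reaches 80% but some replicate falls short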;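 further: 0% = neutral control wells and 100% = parthenolide positive control wells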
SMARCA2 act: SMARCA2 function activation, primary screen | MG213 cells, MMTV-luciferase reporter, dexamethasone, overnight | AID 652017 | actives 1% (n = 370,000) | activation, % at 9.1 µM; in the data active means activation above about 7.8%;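 further: 0% = vehicle wells and 100% = reference activator wells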
esBAF inh: inhibitors of esBAF chromatin remodeling in mouse ES cells; Bmi1-luciferase knock-in reporter, 24 h; 100% = twice the neutral-well signal; AID 602393; reporter increase, % at 12.5 µM; actives 2% (n = 350,000); in the data active means activation above about 40%; inconclusive means no clear call, values can overlap the other calls;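 further: 0% = median of the plate's neutral control wells and 100% = double that signal; a rise in the Bmi1 reporter signal indicates esBAF inhibition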
Wnt bcat act: activates Wnt/beta-catenin signaling in a reporter cell assay. activation, % at 9.35 µM. actives 1.2% (n = 300,000). AID 743398. activator, plate reader; in the data active means activation above about 30%, passing the limit was not always enough; inconclusive means no clear call, values can overlap the other calls;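 further: 0% = neutral control wells and 100% = positive control wells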
The depositor's hits bear a star; ? = inconclusive; · = no result given. In the library only some 4.3% were active in any assay of this set; here they are far more common.

SMILES	MLL AF4-AF9 inh	FGF22 binding	MITF TRPM1 HTS	SMARCA2 act	esBAF inh	Wnt bcat act
Cc1ccc(NC(=O)C2CCN(S(=O)(=O)c3ccc(Cl)c(C(F)(F)F)c3)CC2)nc1	8	0	0	-3	14	2
O=C(/C=C/c1cccc(C(F)(F)F)c1)Nc1cccc(C(F)(F)F)c1	·	·	-18	-8	-1	·
Cc1csc(NC(=O)c2ccc3nc[nH]c3c2)n1	-2	0	19	3	-11	36*
COc1ccc(NC(=O)CSc2nncs2)cc1S(N)(=O)=O	-6	0	8	-3	·	4
O=C(N/N=C\c1ccc(Cl)s1)c1cccs1	·	·	7	1	72*	·
COc1ccc(N2CCN(Cc3cc4c(cc3Br)OCCO4)CC2)cc1	27*	0	-15	-1	-1	0
O=C(Nc1ccc2c(c1)oc1ccccc12)C1CC1	·	·	·	2	59*	0
COC(=O)c1sccc1NC(=O)c1ccc(C)s1	·	·	·	3	12	34*
O=C(COC(=O)COc1cccc2ccccc12)NCC(F)(F)F	-2	43*	0	2	·	0
COc1ccc2c3c(n(C)c2c1)[C@@H](CO)N(C(=O)Nc1ccc(F)cc1)CC31CCN(Cc2ccccn2)CC1	29*	·	·	·	·	·
O=C(c1ccccc1)c1cc2cc(Cl)ccc2[nH]1	-1	0	62	4	34	18
Cc1ccc(-c2cn(-c3ccccc3)c(=S)[nH]2)cc1C	7	0	123*	1	?	38*
CCCCSc1nnc(-c2ccc(C)cc2)n1C	·	·	34	1	20	53*
O=C(NCc1ccc(F)cc1)[C@H]1C[C@H]2C(=O)N3CCC[C@H]3C(=O)N2[C@H]1c1cccc(OCCO)c1	-2	0	·	·	·	·
NC(=O)NC(=O)C(Nc1ccc(N2CCCCC2)cc1)c1ccccc1 (stereo unspecified)	16	0	20	-3	51*	9
O=C(c1ccco1)N1CCN(Cc2ccccc2F)CC1	-1	0	-3	2	8	-2
CC(C)NC(=O)Nc1ccc2c(c1)CC(=O)N([C@H](C)CO)C[C@H](C)[C@@H](CN(C)Cc1ccc(Oc3ccccc3)cc1)O2	11	0	·	·	-3	·
C[C@@H]1CN([C@H](C)CO)C(=O)c2cc(NS(=O)(=O)c3ccccc3)ccc2O[C@H]1CN(C)S(=O)(=O)c1ccc(F)cc1	·	·	·	·	1	·
CC1=NN(c2ccccc2)C(=O)/C1=C\c1cn(CCC#N)nc1-c1ccc(Cl)cc1	14	44*	-3	-1	·	-5
C[C@H]1CN([C@@H](C)CO)C(=O)c2cccc(NC(=O)c3ccncc3)c2O[C@@H]1CN(C)Cc1ccc(C(F)(F)F)cc1	5	17*	·	·	2	·
COc1ccc2c3c([nH]c2c1)[C@H](CO)N(C)CC31CCN(C(=O)c2ccccn2)CC1	2	0	·	·	·	·
CCOC(=O)CSc1ccc2ccccc2n1	-1	43*	8	-2	·	0
O=C(C[C@@H]1CC[C@H](NS(=O)(=O)c2ccccc2)[C@H](CO)O1)N1CCc2ccccc2C1	-4	0	·	·	1	·
Cc1cc(C)cc(NC(=O)Nc2ccc(Cl)cn2)c1	-1	0	0	-1	-3	-1
COC(=O)[C@@H]1[C@@H](CO)[C@@H]2Cn3c(ccc(-c4cccc(OC)c4)c3=O)[C@@H]2N1Cc1nccs1	-2	0	·	·	1	·
SMILES	MLL AF4-AF9 inh	FGF22 binding	MITF TRPM1 HTS	SMARCA2 act	esBAF inh	Wnt bcat act
COc1cccc(-c2ccc([C@@H]3[C@@H](CO)N4CCCCN(S(=O)(=O)c5cn(C)cn5)C[C@@H]34)cc2)c1	-3	0	·	·	-2	·
C[C@H]1CN([C@@H](C)CO)C(=O)c2cc(NC(=O)CCN3CCOCC3)ccc2O[C@@H]1CN(C)CC1CCCCC1	1	0	·	·	-2	·
CC1CC1C(=O)Nc1nc(-c2ccccn2)cs1 (stereo unspecified)	·	·	18	2	51*	-2
COc1ccc(C(=O)O/N=C(\N)c2ccc(Cl)cc2)cc1	0	0	89*	4	?	37*
CC(C)(C)C1CCc2c(C(=O)N/N=C/c3cccs3)csc2C1 (stereo unspecified)	1	0	124*	4	35	19
CCCC(=O)NNC(=O)c1ccoc1C	-1	1	1	-3	·	-1
